Measured values taken from PubChem BioAssay.
Values joined by “and” are separate entries in the source; they are usually repeats but may differ in a detail not shown here. Equal entries are not always repeated. For some assays here: Results with a measured potency or affinity are listed apart. Active and inactive are the calls of the source.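 Rule for the calls, unless noted: active = thallium flux through the channel raised or lowered by more than 3 SD from vehicle-only wells, actives on both sides; inactive = the rest.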

Experiments:
[1] = blockers of polyQ-driven CASP3 activation – cell-based (AID 1583); conditions: polyglutamine-induced caspase-3 activation, cell assay; stronger effect = higher value;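 tested at 10 µM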
[2] = yeast 75Q aggregation reduction – 75Q-TubU reporter (AID 1593); conditions: Yeast 75Q polyglutamine aggregation reporter
[3] = restoration of touch response, mutant HTT neurons – whole organism, C. elegans mechanosensory neurons, N-terminal huntingtin (AID 1599); conditions: C. elegans polyQ-huntingtin mechanosensory neurons, stronger effect = higher value
[4] = blockers of cytochrome c efflux from mitochondria – biochemical, purified mitochondria (AID 1603); conditions: stronger effect = lower value;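 note: mouse liver mitochondria challenged with calcium chloride; signal normalized to the plate average as 100%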
[5] = polyglutamine aggregate formation blockers (AID 1604); conditions: polyglutamine-induced protein aggregation inhibition assay; stronger effect = higher value; tested at 2.5 µM
[6] = glutamate transport activators, MN-1 cells, MN-1 cell line (AID 1612); conditions: MN-1 motor neuron cells, stronger effect = higher value;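 note: tested at 1 µM final; 0% = mean of DMSO vehicle wells on each plate; positive means more glutamate uptake than control and negative means less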
[7] = 75Q-TubH aggregate inhibition, S. cerevisiae, yeast (AID 1616); conditions: S. cerevisiae 75Q-TubH polyglutamine aggregation suppression; stronger effect = higher value
[8] = compounds altering viability of human ES cells (AID 493140; call rule not given here;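 note: cells exposed to compounds for four days before counting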); conditions: human embryonic stem cell survival screen; stronger effect = higher value
[9] = signal quenchers or enhancers, Cy5 substrate/SSB – biochemical, NIH Clinical Collection, E. coli SSB, artefact control for HCV NS3 helicase inhibitor project (AID 743268; call rule not given here); conditions: Cy5-oligo bound E. coli SSB, fluorescence interference
[10] = modulation of C. elegans fzo-1 (AID 1259413; call rule not given here;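 note: fzo-1 mutant C. elegans worms in liquid wells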); conditions: C. elegans fzo-1 modulator screen, mean read-out; stronger effect = higher value
[11] = galactose survival enhancers in mitochondrial complex I cybrids – cell-based, galactose medium, ATP luminescence, primary screen (AID 1645843;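 active = z-score of at least 1.8 in each of two replicates, scored against plate mean and spread of sample wells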;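 note: positive z means more ATP and so rescue of galactose-driven cybrid death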); conditions: complex I mutant cybrid cells, 72 h, stronger effect = higher value
F380Y/beta1 = assay: BK channel mutant inhibitors and activators – cell-based, U2OS BacMam, thallium flux, beta subunits, selectivity assay, profiling panel (AID 1259406); conditions: U2OS BacMam BK variants, at 30 µM;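 note: initial slope of Thallos dye fluorescence rise after thallium is added; log ratio against the mean of 0.3% DMSO vehicle wells on the same plate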
F380Y/beta4 = assay: as above; conditions: U2OS BacMam BK variants, at 30 µM
R275C = assay: as above; conditions: U2OS BacMam BK variants, at 30 µM
R275C/beta1 = assay: as above; conditions: U2OS BacMam BK variants, at 30 µM
R275C/beta2Delta = assay: as above; conditions: U2OS BacMam BK variants, at 30 µM
R275C/beta4 = assay: as above; conditions: U2OS BacMam BK variants, at 30 µM
R275C/Slo1WT/beta2 = assay: as above; conditions: U2OS BacMam BK variants, at 30 µM
[12] = P. berghei load reduction in hepatocytes – cell-based, HepG2, luciferase luminescence, HepG2 viability, primary screen (AID 624349; in the data active = parasite load remaining mostly below about 12%, no sharp cut-off; inactive = mostly above about 10%;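 note: 100% = mean of DMSO negative control wells on the same plate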); conditions: P. berghei liver stage in HepG2, luciferase luminescence, concentration not given here; parasite load remaining: stronger effect = lower value; viability: measured here: HepG2 viability without parasites

Structure (SMILES): NS(=O)(=O)c1cc2c(cc1C(F)(F)F)NC(Cc1ccccc1)NS2(=O)=O (stereo not drawn)
- inhibition [1]: 23.3%
- score [2]: 1.25
- rescue above control [3]: -3.69
- cytochrome c release ratio [4]: 1.06
- inhibition of aggregation [5]: 66.2%
- glutamate uptake change [6]: 10.7%
- aggregation suppression score [7]: 1.15
- survival [8]: 3.67 (inactive)
- fluorescence ratio [9]: 1.02 (inactive)
- mean signal [10]: 239 (inactive)
- z-score [11]: 1.88 (inactive)
- log fold change Tl+ flux (F380Y/beta1): -0.0798 (inactive)
- log fold change Tl+ flux (F380Y/beta4): 0.0179 (inactive)
- log fold change Tl+ flux (R275C): 0.0405 (inactive)
- log fold change Tl+ flux (R275C/beta1): 0.0248 (inactive)
- log fold change Tl+ flux (R275C/beta2Delta): 0.0558 (inactive)
- log fold change Tl+ flux (R275C/beta4): -0.00759 (inactive)
- log fold change Tl+ flux (R275C/Slo1WT/beta2): -0.0386 (inactive)

Structure (SMILES): CC(C)(C)NCC(O)COc1cccc2c1C[C@H](O)[C@H](O)C2 (stereo partly drawn)
- inhibition [1]: 27.5%
- score [2]: 1.45
- rescue above control [3]: -2.31
- cytochrome c release ratio [4]: 0.46
- inhibition of aggregation [5]: 78.2%
- glutamate uptake change [6]: -4.44%
- aggregation suppression score [7]: 1.12
- survival [8]: 5.83 (inactive)
- parasite load remaining [12]: 69.2% (inactive) and 72.2% (inactive) and 65.4% (inactive)
- viability [12]: 124% and 85.6% and 141%
- fluorescence ratio [9]: 0.99 (inactive)
- mean signal [10]: 269 (inactive)
- z-score [11]: 0.01 (inactive)
- log fold change Tl+ flux (F380Y/beta1): 0.00674 (inactive)
- log fold change Tl+ flux (F380Y/beta4): 0.0116 (inactive)
- log fold change Tl+ flux (R275C): -0.00576 (inactive)
- log fold change Tl+ flux (R275C/beta1): -0.0239 (inactive)
- log fold change Tl+ flux (R275C/beta2Delta): 0.0276 (inactive)
- log fold change Tl+ flux (R275C/beta4): -0.0328 (inactive)
- log fold change Tl+ flux (R275C/Slo1WT/beta2): 0.00485 (inactive)

Structure (SMILES): CCn1cc(C(=O)O)c(=O)c2cc(F)c(N3CCN(C)CC3)cc21
- mean signal [10]: 261 (inactive)
- z-score [11]: 0.7 (inactive) and 0.275 (inactive)
- log fold change Tl+ flux (F380Y/beta1): -0.000461 (inactive)
- log fold change Tl+ flux (F380Y/beta4): 0.0266 (inactive)
- log fold change Tl+ flux (R275C): -0.0565 (inactive)
- log fold change Tl+ flux (R275C/beta1): 0.0145 (inactive)
- log fold change Tl+ flux (R275C/beta2Delta): -0.0279 (inactive)
- log fold change Tl+ flux (R275C/beta4): 0.00214 (inactive)
- log fold change Tl+ flux (R275C/Slo1WT/beta2): 0.067 (inactive)

Structure (SMILES): CCN(CC)CCOC(=O)C1(C2CCCCC2)CCCCC1
- inhibition [1]: -0.16%
- score [2]: 0.92
- rescue above control [3]: 8.2
- cytochrome c release ratio [4]: 0.58
- inhibition of aggregation [5]: 78.3%
- glutamate uptake change [6]: -7.11%
- aggregation suppression score [7]: 1.04
- survival [8]: 16.2 (inactive)
- fluorescence ratio [9]: 1.01 (inactive)
- mean signal [10]: 236 (inactive)
- z-score [11]: -0.95 (inactive) and -0.895 (inactive) and -2.66 (inactive)
- log fold change Tl+ flux (F380Y/beta1): -0.0697 (inactive)
- log fold change Tl+ flux (F380Y/beta4): -0.0157 (inactive)
- log fold change Tl+ flux (R275C): -0.00463 (inactive)
- log fold change Tl+ flux (R275C/beta1): 0.0871 (inactive)
- log fold change Tl+ flux (R275C/beta2Delta): 0.0332 (inactive)
- log fold change Tl+ flux (R275C/beta4): 0.0991 (inactive)
- log fold change Tl+ flux (R275C/Slo1WT/beta2): 0.00259 (inactive)

Structure (SMILES): CN(C)CCCN1c2ccccc2Sc2ccc(Cl)cc21
- inhibition [1]: 1.97%
- score [2]: 0.97
- rescue above control [3]: 0
- cytochrome c release ratio [4]: 1.17
- inhibition of aggregation [5]: 35.3%
- glutamate uptake change [6]: 11.9%
- aggregation suppression score [7]: 1.25
- survival [8]: 3.17 (inactive)
- fluorescence ratio [9]: 1.03 (inactive)
- mean signal [10]: 252 (inactive)
- z-score [11]: -1.52 (inactive) and -1.29 (inactive) and -1.43 (inactive)
- log fold change Tl+ flux (F380Y/beta1): -0.176 (active)
- log fold change Tl+ flux (F380Y/beta4): 0.171 (active)
- log fold change Tl+ flux (R275C): -0.0248 (inactive)
- log fold change Tl+ flux (R275C/beta1): 0.272 (active)
- log fold change Tl+ flux (R275C/beta2Delta): 0.103 (active)
- log fold change Tl+ flux (R275C/beta4): 0.154 (active)
- log fold change Tl+ flux (R275C/Slo1WT/beta2): -0.0668 (inactive)
